Test results published in PubChem BioAssay (NCATS).
Records with an inconclusive call do not appear. Activity calls are given as the source filed them. Unless noted, calls follow the shape of the dose curve; as a rule, active = well fitted curve in either direction with a large enough effect (not every such curve was filed as active); inconclusive = small, poorly fitted or top-dose-only effect, or another doubt; inactive = flat fitted curve, though single readings scatter.

How the values were obtained:
[1] = target: Lysosomal acid glucosylceramidase (Homo sapiens) (UniProt P04062); experiment: Glucocerebrosidase-p2 (AID 348; in the data active = potency below about 10 µM; also: potency is read from the fitted curve at half-maximal effect); details: purified GBA, blue fluorogenic substrate, 40 min
Method in brief: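 Normal human glucocerebrosidase (0.2 nM) with blue fluorogenic substrate (80 uM final) in citrate/phosphate pH 5.9 with 10mM sodium taurocholate, 0.01% tween-20; 40 min RT, NaOH/glycine stop; fluorescence Ex 365/Em 440; AC50 from a titration from 0.6 nM upwards.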

[2] = AP1 Signaling Pathway (AID 357); details: ME-180 AP-1-bla reporter, EGF-induced, beta-lactamase ratio, 5 h; at 7.69 µM (top of the series) unless noted; also: % is scaled to controls: 0 for no effect and ±100 for the full control effect
Method in brief: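 AP-1-bla ME-180 cells with beta-lactamase reporter under AP-1 response element, stimulated with EC50 EGF; compounds titrated, 5 hours at 37 degrees Celsius. CCF4 read at 460/530 nm ratio; positive and negative modulators judged by AC50.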

[3] = NFAT Signaling Pathway (AID 444); details: Jurkat NFAT-bla M1, carbachol, beta-lactamase ratio, 5 h; at 7.69 µM (top of the series) unless noted;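 also: carbachol stimulus at about its EC50 of 1 µM final; % is scaled to controls: 0 for no effect and ±100 for the full control effect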
Method in brief: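 Jurkat cells carrying an NFAT-driven β-lactamase reporter and co-transfected muscarinic M1 receptor were treated with compound plus carbachol (1 uM final, an EC50 level) for 5 h at 37 °C. CCF4 loading followed for 1 h at RT; 460/530 nm ratio gave %activity.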

[4] = Stat Signaling Pathway (AID 446); details: ME-180 (cervical carcinoma) SIE beta-lactamase reporter, IL-6 stimulated, 5 h; at 7.69 µM (top of the series) unless noted;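 also: ME-180 cervical cancer cells given 40 pM IL-6 alongside compound; SIE-controlled beta-lactamase reporter measured as 460/530 nm FRET emission ratio; % is scaled to controls: 0 for no effect and ±100 for the full control effect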
Method in brief: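 FRET read-out (405 nm excitation, 460/530 nm emission) of a beta-lactamase reporter under a STAT-inducible element in ME-180 cervical carcinoma cells. Cells with compound receive 40 pM IL-6 for 5 h. Values are normalised to AC90 stimulation and AC90 JAK-inhibitor controls.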

[5] = target: Glucocorticoid receptor (Homo sapiens) (UniProt P04150); experiment: GR-EFC Redistribution (AID 451; calls by dose curve; also: potency is read from the fitted curve at half-maximal effect); details: CHO-K1 GR-EFC translocation, beta-gal luminescence, 2 h
Method in brief: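 CHO-K1 cells stably expressing nuclear-localized β-gal enzyme acceptor and GR fused C-terminally to the enzyme donor fragment; ligand-driven nuclear translocation restores β-gal by complementation. Compounds titrated up to 46 uM final, 2 h at 37 °C; luminescence read.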

[6] = target: Mitogen-activated protein kinase 10 (Mus musculus) (UniProt Q61831); experiment: JNK3 AlphaScreen Assay (AID 530); details: JNK3 lysate, c-Jun phosphorylation; series mostly up to 57.1 µM;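 also: kinase came from lysate of stimulated human HepG2 cells; signal reports phosphorylation of biotinylated GST-cJun 1-79 at Ser73 with 10 µM ATP; % is scaled to controls: 0 for no effect and ±100 for the full control effect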
Method in brief: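 Biotinylated GST-cJun(1-79) served as substrate for JNK3 in HepG2 lysates stimulated with IL-1beta and TNF-alpha. ATP was 10 uM final, pH 7.6. Ser73 phosphorylation was quantified by AlphaScreen (680 nm excitation).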

[7] = target: 3',5'-cyclic-AMP phosphodiesterase 4B (Homo sapiens) (UniProt Q07343); experiment: qHTS Assay for Inhibitors of PDE-IV (AID 607; active = well fitted activation curve with a large enough effect in the main read-out, with a control signal flat, not every such curve was filed as active; also: % of control where 0% means no effect); details: HEK293 ACTOne CNG channel cells, membrane potential fluorescence; series mostly up to 22.9 µM
Method in brief: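 Cell-based read-out of cAMP via a modified cyclic nucleotide-gated channel and membrane potential dye (535/590 nm) in HEK293 cells expressing PDE4 endogenously. Compounds tested up to 22.9 uM final; 100 uM RO 20-1724 reference.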

[8] = qHTS Assay for Lipid Storage Modulators (AID 1519; calls by dose curve); details: Drosophila S3 cells, BODIPY lipid droplet/cell ratio, laser cytometry, cells loaded with oleic acid; for activity change, negative = inhibition: at 57.5 µM (top of the series)
Method in brief: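 Cells seeded at 5,000 per well were treated with compounds over a concentration series and loaded with oleic acid (400 uM, as added). Lipid droplet fluorescence (488 nm excitation, 500-530 nm channel) was read by laser-scanning cytometry and normalized to 20 uM Triacsin C.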

[9] = Primary qHTS for small molecule stabilizers of the endoplasmic reticulum resident proteome: Secreted ER Calcium Modulated Protein (SERCaMP) assay (AID 1508630; active = well fitted inhibition curve with a large enough effect; also: % is scaled to controls: 0 for no effect and ±100 for the full control effect); details: SH-SY5Y GLuc-SERCaMP (Gaussia luciferase released on ER calcium loss) secretion, thapsigargin, luminescence; series mostly up to 38.4 µM
Method in brief: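 The SH-SY5Y reporter protocol was run at 3 concentrations up to 38.3 uM (primary) or 11 concentrations (follow-up): 16 h compound, 100 nM thapsigargin for 4 h, then extracellular luciferase luminescence.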

[10] = measured here: cell count channel max response
[11] = measured here: lipid channel max response

Sequence of Glucocorticoid receptor (Homo sapiens) (P04150 whole entry, looked up, the tested form may be a part): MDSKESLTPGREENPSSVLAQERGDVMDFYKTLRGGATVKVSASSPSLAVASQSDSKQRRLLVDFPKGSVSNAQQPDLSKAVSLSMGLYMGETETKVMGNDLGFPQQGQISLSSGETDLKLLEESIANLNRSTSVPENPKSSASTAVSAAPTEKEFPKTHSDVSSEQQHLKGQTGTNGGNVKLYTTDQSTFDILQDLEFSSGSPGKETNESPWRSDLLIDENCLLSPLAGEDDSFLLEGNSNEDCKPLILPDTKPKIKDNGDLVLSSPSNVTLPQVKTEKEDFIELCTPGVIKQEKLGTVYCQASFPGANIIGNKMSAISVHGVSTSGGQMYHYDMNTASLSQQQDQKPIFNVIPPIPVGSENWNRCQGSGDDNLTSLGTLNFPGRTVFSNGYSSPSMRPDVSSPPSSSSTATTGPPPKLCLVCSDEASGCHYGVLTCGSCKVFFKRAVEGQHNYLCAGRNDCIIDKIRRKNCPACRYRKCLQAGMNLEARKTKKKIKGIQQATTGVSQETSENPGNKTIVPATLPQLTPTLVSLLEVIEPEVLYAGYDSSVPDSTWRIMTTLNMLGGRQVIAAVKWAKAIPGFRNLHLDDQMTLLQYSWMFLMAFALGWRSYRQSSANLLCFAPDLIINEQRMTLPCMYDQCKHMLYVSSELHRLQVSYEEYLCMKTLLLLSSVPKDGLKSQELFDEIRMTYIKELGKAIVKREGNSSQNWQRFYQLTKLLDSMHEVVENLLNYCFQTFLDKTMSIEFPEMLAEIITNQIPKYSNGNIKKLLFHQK
Sequence of 3',5'-cyclic-AMP phosphodiesterase 4B (Homo sapiens) (Q07343 whole entry, looked up): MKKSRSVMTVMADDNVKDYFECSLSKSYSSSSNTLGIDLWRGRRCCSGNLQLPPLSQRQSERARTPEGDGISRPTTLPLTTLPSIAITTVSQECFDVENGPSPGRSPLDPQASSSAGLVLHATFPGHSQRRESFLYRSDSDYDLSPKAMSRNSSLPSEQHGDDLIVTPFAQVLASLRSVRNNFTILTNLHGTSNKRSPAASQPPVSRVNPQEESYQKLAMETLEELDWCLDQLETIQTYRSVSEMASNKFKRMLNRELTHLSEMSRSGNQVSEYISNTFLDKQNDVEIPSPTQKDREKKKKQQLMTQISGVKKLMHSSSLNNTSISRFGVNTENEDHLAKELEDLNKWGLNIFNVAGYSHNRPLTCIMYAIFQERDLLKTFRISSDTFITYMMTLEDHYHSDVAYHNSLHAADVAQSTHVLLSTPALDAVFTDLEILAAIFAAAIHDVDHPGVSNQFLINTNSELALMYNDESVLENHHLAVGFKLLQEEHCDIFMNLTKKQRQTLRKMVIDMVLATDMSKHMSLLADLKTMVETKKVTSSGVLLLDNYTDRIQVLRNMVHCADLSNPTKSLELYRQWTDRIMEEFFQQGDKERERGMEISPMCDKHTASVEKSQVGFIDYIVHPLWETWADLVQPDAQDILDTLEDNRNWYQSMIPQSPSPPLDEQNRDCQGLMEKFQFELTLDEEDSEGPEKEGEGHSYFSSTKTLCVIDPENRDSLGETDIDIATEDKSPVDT
Sequence of Lysosomal acid glucosylceramidase (Homo sapiens) (P04062 whole entry, looked up): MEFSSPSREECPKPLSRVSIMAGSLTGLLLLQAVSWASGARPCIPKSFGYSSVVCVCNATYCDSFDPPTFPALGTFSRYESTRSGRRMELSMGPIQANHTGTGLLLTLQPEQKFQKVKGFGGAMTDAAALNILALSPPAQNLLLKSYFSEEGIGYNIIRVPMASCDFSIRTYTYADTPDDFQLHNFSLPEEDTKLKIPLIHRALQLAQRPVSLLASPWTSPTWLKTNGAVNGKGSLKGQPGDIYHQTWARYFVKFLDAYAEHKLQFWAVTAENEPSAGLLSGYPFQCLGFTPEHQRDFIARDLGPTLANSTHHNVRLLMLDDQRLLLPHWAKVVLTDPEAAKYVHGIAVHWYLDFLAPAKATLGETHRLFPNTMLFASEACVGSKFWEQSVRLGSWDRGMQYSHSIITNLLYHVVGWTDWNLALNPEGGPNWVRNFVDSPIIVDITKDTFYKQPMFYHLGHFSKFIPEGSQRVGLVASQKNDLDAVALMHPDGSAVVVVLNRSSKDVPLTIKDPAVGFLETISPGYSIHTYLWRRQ

SMILES: COCC(=O)N1CCC2(CC1)CN(c1ccncc1)C2
- Potency [1]: > 11.4 µM (inactive)
- activity change, negative = inhibition [2]: -2.96% (inactive)
- activity change, negative = inhibition [3]: 2.67% (inactive)
- activity, negative = inhibition [4]: -1.5% (inactive)
- Potency [5]: > 46 µM (inactive)
- Potency [6]: inactive
- Potency [7]: inactive
- activity change, negative = inhibition [8]: 2.59% (inactive)
- max response [8, 10]: 4.76%
- max response [8, 11]: 11.2%
- outcome [9]: inactive

SMILES: COCC(=O)N1CCC2(CC1)CN(c1ccccc1)C2
- Potency [1]: > 11.4 µM (inactive)
- activity change, negative = inhibition [2]: -8.7% (inactive)
- activity change, negative = inhibition [3]: 2.5% (inactive)
- activity, negative = inhibition [4]: 10.6% (inactive)
- Potency [5]: > 46 µM (inactive)
- Potency [6]: inactive
- Potency [7]: inactive
- activity change, negative = inhibition [8]: 4.95% (inactive)
- max response [8, 10]: 15%
- max response [8, 11]: 21.1%
- outcome [9]: inactive

SMILES: CC(=O)N1CCC2(CC1)CN(Cc1cc(C(F)(F)F)cc(C(F)(F)F)c1)C2
- Potency [1]: > 11.4 µM (inactive)
- activity change, negative = inhibition [2]: 2.68% (inactive)
- activity change, negative = inhibition [3]: 13.2% (inactive)
- activity, negative = inhibition [4]: 11% (inactive)
- Potency [5]: > 46 µM (inactive)
- Potency [6]: inactive
- Potency [7]: inactive
- activity change, negative = inhibition [8]: 4.71% (inactive)
- max response [8, 10]: 20.4%
- max response [8, 11]: 27.2%
- outcome [9]: inactive

SMILES: Cn1cccc1C(=O)N1CCC2(CC1)CN(C(=O)Nc1cccc(C#N)c1)C2
- Potency [1]: > 11.4 µM (inactive)
- activity change, negative = inhibition [2]: -22.3% (inactive)
- activity change, negative = inhibition [3]: -2.19% (inactive)
- activity, negative = inhibition [4]: -3.02% (inactive)
- Potency [5]: > 46 µM (inactive)
- Potency [6]: inactive
- Potency [7]: inactive
- activity change, negative = inhibition [8]: 4.61% (inactive)
- max response [8, 10]: 11.3%
- max response [8, 11]: 18.4%
- outcome [9]: inactive

SMILES: CC(C)NC(=O)N1CC[C@@]2(CCCN(C(=O)c3cnccn3)C2)C1
- Potency [1]: > 11.4 µM (inactive)
- activity change, negative = inhibition [2]: 7.64% (inactive)
- activity change, negative = inhibition [3]: 11.4% (inactive)
- activity, negative = inhibition [4]: 4.04% (inactive)
- Potency [5]: > 46 µM (inactive)
- Potency [6]: inactive
- Potency [7]: inactive
- activity change, negative = inhibition [8]: 3.99% (inactive)
- max response [8, 10]: -1.16%
- max response [8, 11]: 5.89%
- outcome [9]: inactive

SMILES: O=C(Nc1cccc(F)c1)N1CC[C@@]2(CCCN(C(=O)c3ccncc3)C2)C1
- Potency [1]: > 11.4 µM (inactive)
- activity change, negative = inhibition [2]: -4.21% (inactive)
- activity change, negative = inhibition [3]: 9.18% (inactive)
- activity, negative = inhibition [4]: -6.29% (inactive)
- Potency [5]: > 46 µM (inactive)
- Potency [6]: inactive
- Potency [7]: inactive
- activity change, negative = inhibition [8]: 5.32% (inactive)
- max response [8, 10]: 15.8%
- max response [8, 11]: 23.2%
- outcome [9]: inactive

SMILES: Cc1noc(C)c1C(=O)N1CCC[C@@]2(CCN(C(c3ccccc3)c3ccccc3)C2)C1
- Potency [1]: > 11.4 µM (inactive)
- activity change, negative = inhibition [2]: -7.96% (inactive)
- activity change, negative = inhibition [3]: -12.7% (inactive)
- activity, negative = inhibition [4]: -6.89% (inactive)
- Potency [5]: > 46 µM (inactive)
- Potency [6]: inactive
- Potency [7]: inactive
- activity change, negative = inhibition [8]: 2.35% (inactive)
- max response [8, 10]: 12.4%
- max response [8, 11]: 16.6%
- outcome [9]: inactive

SMILES: COc1ccc(C(=O)N2CCC[C@@]3(CCN(c4ccncc4)C3)C2)cc1
- Potency [1]: > 11.4 µM (inactive)
- activity change, negative = inhibition [2]: -1.81% (inactive)
- activity change, negative = inhibition [3]: -12.2% (inactive)
- activity, negative = inhibition [4]: -6.9% (inactive)
- Potency [5]: > 46 µM (inactive)
- Potency [6]: inactive
- Potency [7]: inactive
- activity change, negative = inhibition [8]: 0.196% (inactive)
- max response [8, 10]: -12%
- max response [8, 11]: -10.7%
- outcome [9]: inactive

SMILES: CC(=O)N1CCC2(CC1)CCN(c1ncccn1)CC2
- Potency [1]: > 11.4 µM (inactive)
- activity change, negative = inhibition [2]: -16.8% (inactive)
- activity change, negative = inhibition [3]: -1.48% (inactive)
- activity, negative = inhibition [4]: 10.5% (inactive)
- Potency [5]: > 46 µM (inactive)
- Potency [6]: inactive
- Potency [7]: inactive
- activity change, negative = inhibition [8]: 4.77% (inactive)
- max response [8, 10]: 8.06%
- max response [8, 11]: 17.2%
- outcome [9]: inactive

SMILES: O=C(c1ccncc1)N1CCC[C@@]2(CCN(c3ccncc3)C2)C1
- Potency [1]: > 11.4 µM (inactive)
- activity change, negative = inhibition [2]: -13.7% (inactive)
- activity change, negative = inhibition [3]: -14.9% (inactive)
- activity, negative = inhibition [4]: -3.85% (inactive)
- Potency [5]: > 46 µM (inactive)
- Potency [6]: inactive
- Potency [7]: inactive
- activity change, negative = inhibition [8]: 3.8% (inactive)
- max response [8, 10]: 9.21%
- max response [8, 11]: 15%
- outcome [9]: inactive

SMILES: O=C(c1csnn1)N1CCC2(CC1)CN(c1ncccn1)C2
- Potency [1]: > 11.4 µM (inactive)
- activity change, negative = inhibition [2]: 13.2% (inactive)
- activity change, negative = inhibition [3]: 16.9% (inactive)
- activity, negative = inhibition [4]: 1.44% (inactive)
- Potency [5]: > 46 µM (inactive)
- Potency [6]: inactive
- Potency [7]: inactive
- activity change, negative = inhibition [8]: 0.698% (inactive)
- max response [8, 10]: -0.721%
- max response [8, 11]: 1.07%
- outcome [9]: inactive

SMILES: CS(=O)(=O)N1CCC[C@@]2(CCN(Cc3ccc(C#N)cc3)C2)C1
- Potency [1]: > 11.4 µM (inactive)
- activity change, negative = inhibition [2]: 10.7% (inactive)
- activity change, negative = inhibition [3]: -5.85% (inactive)
- activity, negative = inhibition [4]: -6.21% (inactive)
- Potency [5]: > 46 µM (inactive)
- Potency [6]: inactive
- Potency [7]: inactive
- activity change, negative = inhibition [8]: 1.64% (inactive)
- max response [8, 10]: -0.832%
- max response [8, 11]: -0.755%
- outcome [9]: inactive

SMILES: O=C(c1ccco1)N1CCC[C@@]2(CCN(c3ncccn3)C2)C1
- Potency [1]: > 11.4 µM (inactive)
- activity change, negative = inhibition [2]: -6.68% (inactive)
- activity change, negative = inhibition [3]: -7.21% (inactive)
- activity, negative = inhibition [4]: -5.91% (inactive)
- Potency [5]: > 46 µM (inactive)
- Potency [6]: inactive
- Potency [7]: inactive
- activity change, negative = inhibition [8]: 3.43% (inactive)
- max response [8, 10]: 17.7%
- max response [8, 11]: 23.3%
- outcome [9]: inactive

SMILES: Cn1cccc1C(=O)N1CCC2(CCN(C(=O)Nc3cccc(C#N)c3)CC2)CC1
- Potency [1]: > 11.4 µM (inactive)
- activity change, negative = inhibition [2]: -16.2% (inactive)
- activity change, negative = inhibition [3]: 8.67% (inactive)
- activity, negative = inhibition [4]: -3.46% (inactive)
- Potency [5]: > 46 µM (inactive)
- Potency [6]: inactive
- Potency [7]: inactive
- activity change, negative = inhibition [8]: 4.21% (inactive)
- max response [8, 10]: 4.21%
- max response [8, 11]: 11.6%
- outcome [9]: inactive

SMILES: COC(=O)N1CCC2(CCN(C(=O)Nc3cccc(C#N)c3)CC2)CC1
- Potency [1]: > 11.4 µM (inactive)
- activity change, negative = inhibition [2]: -20.7% (inactive)
- activity change, negative = inhibition [3]: 4.12% (inactive)
- activity, negative = inhibition [4]: 7.14% (inactive)
- Potency [5]: > 46 µM (inactive)
- Potency [6]: inactive
- Potency [7]: inactive
- activity change, negative = inhibition [8]: -0.883% (inactive)
- max response [8, 10]: 12.6%
- max response [8, 11]: 14%
- outcome [9]: inactive
